BoNT-F LC inh: blocks Botulinum neurotoxin F light chain protease. Multiplex microsphere protease cleavage assay, flow cytometry. inhibition, % at 10 µM. 360,000 tested, 0.22% active; in the data active = inhibition above about 35%, passing the limit was not always enough; inconclusive = no clear call, values can overlap the other calls; also: plate controls were buffer without enzyme for full effect and enzyme alone for no effect
Anthrax LF prot: anthrax lethal factor protease inhibition | AID 588501 | inhibition, % at 10 µM | 360,000 tested, 0.12% active | multiplex microsphere protease cleavage assay, LF; also: plate controls were buffer without enzyme for full effect and enzyme alone for no effect
BoNT-A LC inh2: blocks Botulinum neurotoxin A light chain protease; multiplex microsphere protease substrate cleavage, flow cytometry; inhibition, % at 10 µM; 360,000 tested, 0.17% active; AID 588499; also: plate controls were buffer without enzyme for full effect and enzyme alone for no effect
DUSP3 inh: DUSP3 (human) phosphatase inhibition; P51452; recombinant VHR phosphatase, pNPP absorbance; inhibition, % at 13.3 µM; 290,000 tested, 0.52% active; in the data active = inhibition above about 50%
Target sequence (P51452 whole entry, looked up): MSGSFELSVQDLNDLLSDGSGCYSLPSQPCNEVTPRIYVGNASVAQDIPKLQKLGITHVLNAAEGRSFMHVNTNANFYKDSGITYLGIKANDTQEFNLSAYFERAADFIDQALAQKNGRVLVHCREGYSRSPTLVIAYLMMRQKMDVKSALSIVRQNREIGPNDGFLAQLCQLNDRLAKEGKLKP
MazF activator: increases E. coli MazEF RNase cleavage of RNA | activation, % at 20 µM | P0AE70 | 350,000 tested, 0.32% active | FAM/BHQ RNA-DNA oligo cleavage fluorescence, 5 h; in the data active = activation above about 50%
Target sequence (P0AE70 whole entry, looked up): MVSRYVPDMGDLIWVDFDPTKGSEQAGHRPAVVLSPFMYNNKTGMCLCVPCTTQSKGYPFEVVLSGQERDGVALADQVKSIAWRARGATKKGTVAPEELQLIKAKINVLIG
Autofluor counter: flagged as autofluorescent in microsphere protease counterscreen | compound autofluorescence counterscreen, microsphere flow cytometry; hits give high values | fluorescence intensity (test concentration not listed) | 360,000 tested, 3.1% active | AID 624483; in the data active = fluorescence intensity above about 16000; inconclusive = no clear call, values can overlap the other calls
The depositor's hits bear a star; ? = inconclusive; . = no result given. Sampled rows, rich in hits. Any-hit rate of the full collection: about 4%. Rule as the data show it, unless noted: active = inhibition above about 30%; inconclusive = no clear call, values can overlap the other calls; inactive = below that.

SMILES | BoNT-F LC inh | Anthrax LF prot | BoNT-A LC inh2 | DUSP3 inh | MazF activator | Autofluor counter
Cn1c(=O)c2c(ncn2CC(=O)N(Cc2ccccc2)c2ccccn2)n(C)c1=O | -1.8 | 0.0 | 0.4 | 31.3 | 4.9 | 23173*
O=C1/C(=C/c2ccc([N+](=O)[O-])cc2)Oc2cc(O)ccc21 | 8.5 | -7.3 | 3.6 | 57.3* | 10.3 | 3508
CC(=O)N1CCCc2ccc(NS(=O)(=O)c3ccccc3)cc21 | 7.5 | -0.3 | 5.8 | . | -7.8 | 4006
Cn1cccc1Cc1nnc(SCC(=O)NCC2CCCO2)n1C (stereo not drawn) | -2.9 | 1.6 | -0.4 | 2.7 | 1.7 | 2262
CCN(CCCNC(=O)Cn1ncc2c(=O)oc3ccccc3c21)c1cccc(C)c1 | -10.5 | -1.4 | -0.6 | -16.1 | 1.9 | 5970
CCC(C(=O)NC(C)(C)C)N(Cc1cccs1)C(=O)CNS(=O)(=O)c1ccccc1 (stereo not drawn) | -1.1 | -2.8 | 0.4 | 28.5 | -2.5 | 4403
Cc1ccc(C)c(OCCOCCN2CCOCC2)c1 | 5.6 | 2.1 | 0.0 | -8.3 | 4.0 | 5064
COc1ccc(NC(=O)C2Cc3c(-c4cccc(F)c4)ccnc3O2)cc1OC (stereo not drawn) | 0.4 | 2.4 | 0.1 | . | . | 2787
COc1ccc(NC(=O)CSc2nnc3ccc(-c4cccnc4)nn23)cc1 | 17.7 | 0.6 | 3.4 | . | 2.8 | ?
COc1ccc(N2CCN(C(=O)c3ccc(CNS(=O)(=O)c4cccc(OC)c4)cc3)CC2)cc1 | 4.7 | 3.7 | 0.4 | -1.5 | 3.0 | 6066
COc1cc2c(=O)nc3n(c2cc1OC)C(c1ccccc1)N=C(N)N3 (stereo not drawn) | . | . | . | 24.4 | . | .
CCN(CC)S(=O)(=O)c1c(OC)cc(C)c(Cl)c1C | -6.7 | -3.2 | -1.1 | -0.9 | -11.4 | 3756
CC1Cc2ccccc2N1C(=O)CSc1nnc(-c2ccccc2)c(-c2ccccc2)n1 (stereo not drawn) | ? | ? | ? | 9.6 | 1.1 | 16388*
O=C(Nc1ccc(F)cc1)Nc1ccc(N2CCCC2)c(S(=O)(=O)Nc2ccccc2Cl)c1 | -6.5 | -1.2 | -0.6 | 5.7 | 52.7* | 1913
Cc1ccc2c(c1)CCCN2C(=O)c1ccc2c(c1)OCO2 | -2.0 | -1.4 | -1.1 | -23.4 | -4.5 | 23514*
COc1ccc2cc(C(=O)C3CCCN(Cc4cnc(N5CCOCC5)s4)C3)ccc2c1 (stereo not drawn) | -11.0 | -6.9 | -1.9 | 51.6* | -0.6 | 5425
COc1ccc(-n2cnnc2SCc2csc(-c3ccccc3)n2)cc1 | -1.4 | -2.8 | ? | 20.8 | -2.0 | 22341*
O=C(COc1ccc(S(=O)(=O)N2CCOCC2)cc1)Nc1ccccc1C(F)(F)F | 4.6 | -3.1 | 3.6 | -10.8 | 4.5 | 22134*
O=S(=O)(Nc1cccnc1)c1cccs1 | -12.2 | 2.2 | 0.0 | -6.6 | 0.1 | 3807
CC(C)NC(=O)c1onc(CSc2ccc(C(C)C)cc2)c1C(=O)O | -4.4 | 1.4 | -0.4 | -8.2 | 7.1 | 3965
CCc1ccc(CNCCSc2nnnn2C)cc1 | -5.8 | -1.1 | -1.0 | -8.1 | 9.4 | 23525*
O=C(CN1CSCC1=O)N1CCN(S(=O)(=O)c2cccc(F)c2)CC1 | 3.1 | -6.3 | 0.1 | . | 3.2 | 3844
COC(=O)CSc1nnc(-c2ccncc2)n1N | -0.4 | -2.6 | 2.3 | 28.7 | 4.5 | 19048*
COc1ccc(N2C(=O)CC(N3CCC(O)(c4ccc(Cl)cc4)CC3)C2=O)cc1 (stereo not drawn) | -5.9 | -2.4 | ? | 25.4 | 8.8 | 16898*
Cc1c(C(=O)NCc2cccs2)oc2ccc(S(=O)(=O)N3CCOCC3)cc12 | 4.1 | 5.4 | -0.6 | 17.5 | 8.5 | 9155
SMILES | BoNT-F LC inh | Anthrax LF prot | BoNT-A LC inh2 | DUSP3 inh | MazF activator | Autofluor counter
C=C(C)CSc1nnc(-c2cc(OC)c(OC)c(OC)c2)n1N | -5.9 | 1.1 | -5.0 | 14.7 | 11.6 | 21195*
CCn1ncc(NC(=O)Nc2cccc(C(F)(F)F)c2)c1C(N)=O | -3.4 | -5.5 | -0.9 | -6.0 | 8.8 | 8038
O=Cc1ccc(-c2ccccc2C(=O)O)o1 | 15.7 | 2.7 | 4.0 | -10.1 | 12.8 | 3091
CCCCN(CCCC)CC1OCc2ccccc2CO1 | -0.7 | 1.8 | -0.7 | 3.3 | -7.9 | 20889*
O=C1c2ccccc2C(=O)C1Cc1cccc2ccccc12 | 0.1 | -0.5 | 1.3 | -8.3 | -7.2 | 21890*
Cc1cc(C)c(C#N)c(SCC(=O)NC(C)(C)C)n1 | -26.5 | -2.8 | -2.7 | -18.5 | 3.6 | 6234
COc1ccc(C2N(S(=O)(=O)c3ccccc3)CCN2S(=O)(=O)c2ccc(C)cc2)cc1 (stereo not drawn) | 13.8 | -18.9 | 14.4 | -24.3 | 0.8 | 17266*
CC(C)=CCC/C(C)=C/CCC(C)NCCN1CCNCC1 (stereo not drawn) | . | . | . | 4.5 | . | .
O=C(Nc1ccccc1C(=O)NCc1cccnc1)c1ccco1 | 10.7 | -0.9 | -0.9 | 24.9 | 1.7 | 4748
Brc1ccc(OCc2ccccc2)c(CNCc2ccncc2)c1 | -15.4 | -9.1 | -3.0 | -11.0 | 5.5 | 16749*
Cc1sc(NC(=O)c2ccc(Cl)s2)c(C(N)=O)c1C | -1.6 | -9.9 | -0.2 | -5.1 | 3.8 | 16138*
O=C(NCc1ccco1)C1CN(S(=O)(=O)c2ccccc2)CCN1S(=O)(=O)c1ccccc1 (stereo not drawn) | 6.3 | 1.3 | 4.4 | 25.2 | -0.6 | 20955*
Cc1c(Cl)cccc1N1C(=O)C2ON(c3ccccc3)C(c3cccnc3)C2C1=O (stereo not drawn) | -2.2 | 1.9 | -0.2 | 12.8 | 0.2 | 21730*
COc1ccccc1OCCNC(=O)c1cc(F)c(F)cc1Cl | -0.2 | -2.1 | 0.5 | -1.6 | -1.4 | 2189
CCOC(=O)C1CCN(CCC(=O)Nc2cccc(Cl)c2C)CC1 | -4.2 | 1.0 | 0.8 | 15.3 | 6.8 | 11038
CCc1ccc(S(=O)(=O)c2n[nH]n3c2nc(=O)c2ccccc23)cc1 | -23.2 | 3.5 | -0.7 | 8.8 | -10.7 | 9615
CCSc1nc2ccccc2n1C(=O)c1ccc(S(=O)(=O)N2CCCCCC2)cc1 | 0.3 | -0.9 | 0.6 | -17.7 | 0.1 | 1997
Cc1ccc(C2(CCNCc3ccc(N(C)C)cc3)CCOC(C(C)C)C2)cc1 (stereo not drawn) | -12.8 | -5.4 | -1.3 | 57.4* | 6.7 | 3902
COc1ccc(C)cc1S(=O)(=O)N1c2ccccc2CC1C (stereo not drawn) | -7.1 | 0.4 | -6.4 | -18.0 | -2.1 | 17618*
O=C(CCCc1ccccc1)Nc1ccc(Br)cc1F | -25.9 | 32.0* | -1.2 | 19.3 | 0.5 | 3547
CCOC(=O)C1CCN(C(=O)CSc2cc(=O)n(CC)c3ccccc23)CC1 | -5.5 | 0.1 | -2.7 | -5.0 | 4.4 | 16952*
O=C(c1ccc(-c2ccc(Cl)cc2)o1)N1CCN(c2ccc([N+](=O)[O-])cc2Cl)CC1 | -0.2 | 1.6 | 4.8 | 6.2 | -4.6 | 21861*
COc1ccc(CC(=O)NC(C)c2nnc(SCC(=O)c3ccc(OC)cc3)n2C)cc1 (stereo not drawn) | -1.9 | -2.4 | -0.6 | 21.9 | 9.5 | 4304
Cc1ccc(S(=O)(=O)N2CC3(C)CN(S(=O)(=O)c4ccc(C)cc4)CC(C)(C2)C3O)cc1 (stereo not drawn) | 8.0 | 0.3 | -0.3 | 35.6 | -6.9 | 9708

Screening data as filed in PubChem.
